Experimental data: PubChem BioAssay AID1508625 (Wald Lab, School of Medicine, Case Western Reserve …, 2021)

Assay: small molecules boosting NK-mediated OVCAR3 lysis – imaging, primary NK cells, calcein-AM imaging, primary screen (AID 1508625);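 also: compound given to NK cells 16 h before adding targets at 1.5 to 1 ratio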;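 as to z-score: more negative robust z means stronger NK killing of tumor cells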
Conditions: OVCAR3 lysis by primary NK cells, at 5 µM; z-score: measured here: robust Z-score, single-point normalisation

| Structure (SMILES) | corrected activity, negative = more killing | z-score |
| --- | --- | --- |
| CCOc1ccc(NS(=O)(=O)c2ccc3[nH]cc(C(=O)NCC4CCCO4)c(=O)c3c2)cc1 (stereo not drawn) | -2.15% | -0.527 |
| O=C1C(=O)N(Cc2cccnc2)C(c2ccncc2)C1=C(O)c1ccc(F)cc1 (stereo not drawn) | -3.73% | -1.62 |
| O=C(Nc1ccccc1Cl)c1cccc([N+](=O)[O-])c1 | -1.44% | -0.51 |
| CCOC(=O)Cc1ccc(N(Cc2cccs2)S(=O)(=O)c2ccc([N+](=O)[O-])cc2)cc1 | -7.32% | -1.98 |
| COc1ccc(-c2coc3c(C)c4oc(=O)c5c(c4cc23)CCC5)cc1 | -3.7% | -1.1 |
| CCN(CC)CCCn1c(=S)[nH]c2cc(C(=O)OC)ccc2c1=O | -3.76% | -0.997 |
| COc1ccc(-n2c(=S)[nH]c3cc(C(=O)O)ccc3c2=O)cc1 | -5.11% | -1.63 |
| O=C(c1ccncc1)N1CCN(CC2CC=CCC2)CC1 (stereo not drawn) | -3.11% | -1.39 |
| Cc1cc2c(cc1C)NC(c1coc3ccc(Cl)cc3c1=O)C1=C(CC(C)(C)CC1=O)N2 (stereo not drawn) | -2.17% | -0.968 |
| COc1ccc(C(=O)N2CCN(CC=Cc3ccccc3)CC2)cc1 | -1.03% | -0.422 |
| CSC1CCCCC1(O)CSc1nc2ccccc2o1 (stereo not drawn) | -4.44% | -1.67 |
| COc1cc(C)c(NC(=O)c2ccccc2I)cc1C(C)C | -3.4% | -1.89 |
| COC(=O)c1ccc(COC(=O)c2ccccc2Cl)cc1 | -2.71% | -1.51 |
| CC(=O)Oc1ccc(-c2nc3ccc(OC(C)=O)cc3c(=O)o2)cc1 | -3.33% | -1.44 |
| O=C(c1cccc(F)c1)N1CCCN(C(=O)c2cccc(F)c2)CC1 | -4.12% | -1.69 |
| O=C(Nc1cc2c(cc1C(=O)c1ccc(Br)cc1)OCCO2)c1ccc(Cl)cc1 | -4.2% | -1.3 |
| CCOC(=O)c1sc(N2C(=O)C(=O)C(=C(O)c3ccccc3)C2c2ccc(C(C)(C)C)cc2)nc1C (stereo not drawn) | -1.11% | -0.48 |
| COc1cc2c(cc1NC(=O)COc1ccccc1F)oc1ccccc12 | 0.193% | 0.0792 |
| COc1ccc(OC)c(CN2CCN(Cc3ccccc3[N+](=O)[O-])CC2)c1 | -3.74% | -1.67 |
| COc1ccc(-n2c(=S)[nH]c3cc(C(=O)O)ccc3c2=O)c(OC)c1 | -4.6% | -1.46 |
| Cc1cc2oc(=O)c3c(c2c2occ(-c4ccc(Br)cc4)c12)CCC3 | -4.94% | -1.48 |
| Cc1occc1C(=O)N1N=C(C2CC2)CC1(O)C(F)(F)F (stereo not drawn) | -2.75% | -1.13 |
| C#CCOc1ccc2c(c1)c(C(C)=O)c(C)n2-c1ccc(OCC)cc1 | -1.52% | -0.66 |
| CCOC(=O)c1c(N)sc(C(=O)Nc2cc(C)ccc2C)c1C | -5.05% | -1.57 |
